Bioassay records: PubChem, National Center for Advancing Translational Sciences (NCATS)
KB-3-1 cytotox – qHTS assay for MDR1-selective chemotherapeutics: Primary screen using the parental adenocarcinoma cell KB-3-1; actives 1.4% (n = 400,000); AID 1347075, 2019; KB-3-1 viability, CellTiter-Glo ATP luminescence, 72 h; Potency, µM (series often up to 46.1 µM), usual class: cytotoxic; further: nearly all actives have a fitted effect of over 60% in size
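72 h, 37 °C compound treatment of KB-3-1 parental cells; CellTiter-Glo added, 10 min, luminescence read. Data corrected against DMSO-only plates and normalized before curve fitting.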
TDP1 cell noCPT – qHTS for Inhibitors of human tyrosyl-DNA phosphodiesterase 1 (TDP1): qHTS in cells in absence of CPT; DT40 Tdp1-/- hTDP1 cells, no CPT, ATP luminescence, 48 h; AID 686978, 2013; Potency, µM (series often up to 46.2 µM), for inactives: top-dose activity change, negative = growth inhibition, actives largely listed as inhibitors; actives 15% (n = 420,000); further: nearly all actives have a fitted effect of over 55% in size
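Readout: luminescence from CellTiter-Glo after 30 min in the dark at RT. Cells: DT40 Tdp1-/- with stable hTDP1, 400/well. Exposure: compounds alone, ≥48 hr, 37 °C.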
KB-V1 MDR tox – qHTS assay for MDR1-selective chemotherapeutics: Primary screen using the drug-selected MDR subline cells KB-V1; Potency, µM (titrated, usually from 46.1 µM), actives largely listed as cytotoxic; KB-V1 MDR cells viability, CellTiter-Glo, 72 h; actives 3.4% (n = 400,000); further: nearly all actives have a fitted effect of over 60% in size
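Compound-treated KB-V1 multidrug-resistant cells, 72 h, 37 degrees C; viability by CellTiter-Glo. Fitted qHTS curves give the values.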
DT40 TDP1 CPT – qHTS for Inhibitors of human tyrosyl-DNA phosphodiesterase 1 (TDP1): qHTS in cells in presence of CPT; chicken DT40 Tdp1-/-;hTDP1 cells + 20 nM CPT, ATP luminescence, 48 h; Potency, µM (series often up to 46.2 µM), inactives show top-dose activity change, negative = growth inhibition, hits mostly inhibitors; actives 12% (n = 420,000); further: nearly all actives have a fitted effect of over 55% in size
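Cell growth measured by CellTiter-Glo luminescence after a minimum 48 h, 37 C compound exposure with 20 nM CPT in Tdp1-knockout DT40 cells stably expressing hTDP1, seeded 400/well; qHTS titration format.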
HT1080-NT tox – qHTS for induction of synthetic lethality in tumor cells producing 2HG: qHTS for the HT-1080-NT fibrosarcoma cell line; HT-1080-NT fibrosarcoma viability, CellTiter-Glo ATP luminescence, 48 h; Potency, µM (highest dose often 46.1 µM), for the others: at the highest dose activity, negative = less viability, hits mostly cytotoxic; actives 1.6% (n = 360,000); AID 686970, 2013;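 further: NT is the 2HG producing partner of a matched IDH1 knockdown line; 0% = DMSO-treated cells and -100% = media-only wells without cells; nearly all actives have a fitted effect of over 55% in size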
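Luminescent CellTiter-Glo readout after 48 hours of compound exposure at 37 degrees C defined viability of HT-1080-NT cells. Activity was normalized to DMSO wells and cell-free media wells; concentration-response curves were fitted and assigned curve classes.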
HT1080 IDH1KD tx – qHTS for induction of synthetic lethality in tumor cells producing 2HG: qHTS for the HT-1080-IDH1KD cell line; HT-1080 IDH1 knockdown viability, ATP luminescence, 48 h; actives 2% (n = 360,000); Potency, µM (titrated, usually from 46.1 µM), without a hit: at the highest dose activity, negative = toxicity, usual class: cytotoxic;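 further: 0% = DMSO wells and -100% = cell-free medium wells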
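Viability of IDH1-knockdown HT-1080 fibrosarcoma cells was assessed by CellTiter-Glo after 48 h at 37 °C with titrated compound; concentration-effect curves were classified by fit quality and response size.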
* marks the source's active call; other numbers are inactive results; i = inactive; ? = inconclusive; / = no result shown; [ ] = dose if it differs, or a comment. Sampled rows, rich in hits. Any-hit rate of the full collection: about 19%. The call rests on the fitted dose curve; in most records, active means well fitted curve in the direction sought with a large enough effect; inconclusive means small, poorly fitted or top-dose-only effect, or another doubt; inactive means no such curve, though single readings can be large; an effect the other way counts as inactive or inconclusive. Unless noted, on the % scale 0 is the no-effect control and ±100 the full control effect; potency means the concentration at half of the fitted maximal effect.

SMILES | KB-3-1 cytotox | TDP1 cell noCPT | KB-V1 MDR tox | DT40 TDP1 CPT | HT1080-NT tox | HT1080 IDH1KD tx
Cn1nc(-c2ccccc2F)c2cc(C(=O)NCc3ccc(Cl)cc3)sc21 | i | 16µM* | i | ? | / | /
Cc1cc(C)c(S(=O)(=O)c2ccccc2C)c(Oc2ccccc2)n1 | ? | ? | 21µM* | ? | 2% | -2%
CC(C)(C)c1ccc(-c2nc(-c3ccncc3)no2)cc1 | ? | 16µM* | 16µM* | ? | -4% | ?
CC(=O)Nc1cc(-c2cccc(C(=O)N(C)C)c2)cn2c(-c3cccc(C(=O)N(C)C)c3)cnc12 | i | ? | i | ? | -1% | -9%
O=C(CNC(=O)c1ccc(OC(F)F)cc1)Nc1cccc(S(=O)(=O)N2CCCC2)c1 | i | -11% | ? | -21% | -2% | -9%
O=C(O)c1cc([N+](=O)[O-])ccc1C(=O)Nc1ccccc1 | i | 2% | i | 16% | 6% | 0%
CC(=O)Nc1ccc(S(=O)(=O)Oc2ccc(/C=C3\SC(N)=NC3=O)cc2)cc1 | i | -19% | i | 12% | 4% | 0%
Cc1ccc(C)c(N2CCN(C(=O)CCc3nc(-c4ccc(Cl)cc4)no3)CC2)c1 | i | -4% | i | 8% | 3% | 4%
COc1ccc(CNCc2cn(-c3cccc(F)c3)nc2-c2ccc(C)o2)cc1 | i | 16µM* | i | ? | -13% | ?
CC(C)[C@H](NC(=O)NCc1ccc(F)cc1)C(=O)O | i | -4% | i | 4% | 7% | 5%
COCCn1c(C)cc(O)c(C(c2ccccc2OC)N2CCCCC2)c1=O (configuration not stated) | i | 5% | i | -1% | / | /
COc1ccc(NC(=O)C2CCN(C(=O)[C@@H]3Cc4ccccc4CN3)CC2)cc1 | i | 2% | i | -2% | 14% | 9%
O=C(Nc1cccc(C(=O)O)c1)/C(=C/c1ccc([N+](=O)[O-])cc1)NC(=O)c1ccccc1 | i | -7% | i | -5% | 2% | 8%
COC(=O)CSc1nc(C)cc(Oc2ccccc2)n1 | i | -17% | ? | 0% | -10% | -6%
COC(=O)[C@]12CCCCC=C1N(Cc1ccco1)C(=O)[C@H](CC(=O)NCc1cccc(C(F)(F)F)c1)C2 | i | ? | i | ? | -5% | -11%
CC(=O)Nc1ccc2nc(-c3cccn3C)[nH]c2c1 | i | -3% | i | -20% | 18% | 11%
CC1(C(=O)Nc2cnc3ccccc3c2)CCN1Cc1ccccc1Cl (configuration not stated) | i | 15µM* | i | 16µM* | ? | ?
CC(C)C[C@@H](CN1CCC[C@@H]1CN1C(=S)NC[C@@H]1Cc1ccc(O)cc1)N1C[C@H](Cc2ccc(O)cc2)N(CCc2ccccc2)C1=S | i | 21µM* | ? | ? | 26µM* | ?
COc1cccc(C(=O)Nc2ccc(-n3nncc3-c3ccccc3)cc2)c1 | i | ? | i | ? | / | /
COc1ccc(C2C(C#N)=C(C)NC(C)=C2C#N)c(OC)c1 | i | 9% | i | 4% | 5% | 8%
Cc1ccc(N2CCN(S(=O)(=O)c3ccc4oc(=O)c5ncn(C)c5c4c3)CC2)c(C)c1 | / | ? | / | -10% | / | /
CCCCCCCCn1c(N2CCN(c3cccc(Cl)c3)CC2)nc2c1c(=O)[nH]c(=O)n2C | i | ? | 13µM* | ? | -4% | 0%
CN(C)C(=S)N=Nc1[nH]c2ccccc2c1O | i | 0.52µM* | i | 0.58µM* | -26% | -14%
CCCCCCCCCCCC[N+](C)(C)Cc1ccccc1 | / | 1.7µM* | / | 1.5µM* | / | /
Cc1ccc(-n2nnc(-c3nsc(NC(=O)c4ccccc4C)n3)c2C)cc1Cl | i | 6.5µM* | ? | 5.2µM* | / | /
SMILES | KB-3-1 cytotox | TDP1 cell noCPT | KB-V1 MDR tox | DT40 TDP1 CPT | HT1080-NT tox | HT1080 IDH1KD tx
CCc1ccc(C(=O)CCC2CCCCC2=O)cc1 (configuration not stated) | i | 16µM* | i | ? | -1% | -2%
O=C(Nc1ccc(S(=O)(=O)N2CCOCC2)cc1)c1ccc(Cl)s1 | ? | ? | i | 23µM* | ? | -27%
COc1cccc(Cc2nc3ccccc3nc2SCC(=O)N2CCN(c3ccccc3)CC2)c1 | / | 23µM* | / | ? | / | /
C=CCOc1cccn2c(N(C)C(=O)c3ccccc3F)c(CC)nc12 | i | -27% | i | -50% | 11% | 6%
COc1ccc(-c2nnc3ccc(SCC(=O)N4CCOCC4)nn23)cc1 | i | -21% | i | -26% | -1% | -8%
Cc1ccccc1NC(=O)c1ccc(F)c(S(=O)(=O)N2CCCCC2)c1 | i | 4% | i | -20% | -5% | -1%
CC1(C)Cc2c(cnn2-c2ccc(F)cc2)C(NC(=O)C2=NNC(=O)CC2)C1 (configuration not stated) | i | ? | i | 15µM* | 27% | 3%
CCCCn1c(NCc2ccccn2)nc2ccccc21 | i | -29% | 13µM* | ? | -4% | ?
C=CCOc1ccc(CN(C)C(=O)c2ccc(CNS(=O)(=O)c3ccc(C)c(C)c3)cc2)cc1 | 13µM* | 21µM* | ? | ? | ? | ?
O=C(NC(=S)N1CCN(c2ccc([N+](=O)[O-])cc2)CC1)c1ccccc1 | i | 3.3µM* | i | ? | 0% | 4%
NS(=O)(=O)c1cc(C(=O)Nc2ccc3c(c2)CCC3)ccc1Cl | i | ? | i | -3% | 0% | -7%
CCOC(=O)C1(Cc2ccccc2C)CCCN(C(=O)CCc2cccnc2)C1 (configuration not stated) | i | ? | ? | 16µM* | 2% | 5%
CCOc1ccc(C(C)=O)cc1COC(=O)c1cc([N+](=O)[O-])ccc1N1CCOCC1 | i | ? | i | 23µM* | -2% | -18%
CC(=O)Nc1nonc1-c1nnc(SCC(=O)Nc2ccccc2Cl)n1C | i | -25% | i | -4% | / | /
CCc1cccc(NC(=O)Cn2c3[n+](c4ccc(C(F)(F)F)cc42)CCCCC3)c1 | i | 16µM* | ? | ? | -13% | -12%
Cc1cc(C)cc(OCC(=O)N(Cc2ccc(N(C)C)cc2)C2CCS(=O)(=O)C2)c1 (configuration not stated) | i | -25% | i | 3% | -15% | -20%
O=C(NC(=O)c1cccc(F)c1)Nc1nc(-c2ccc(F)cc2)cc(C(F)(F)F)n1 | i | -26% | i | -1% | 14% | 13%
